For 17 molecules, inhibition results are on record in PubChem BioAssay.

Unmarked numbers belong to inactive results. No rule for the calls is given here.

Chain of Pantothenate synthetase (Mycobacterium tuberculosis (strain ATCC 25618 / H37Rv)) (P9WIL5 whole entry, looked up): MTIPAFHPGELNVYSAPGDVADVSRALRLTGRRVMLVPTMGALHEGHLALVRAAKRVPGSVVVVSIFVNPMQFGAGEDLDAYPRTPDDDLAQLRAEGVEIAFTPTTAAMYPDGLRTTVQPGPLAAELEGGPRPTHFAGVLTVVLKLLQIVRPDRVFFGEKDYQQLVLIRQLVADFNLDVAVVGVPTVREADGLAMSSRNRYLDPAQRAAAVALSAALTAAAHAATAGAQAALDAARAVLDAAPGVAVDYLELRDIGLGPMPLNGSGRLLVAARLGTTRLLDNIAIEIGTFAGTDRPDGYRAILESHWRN

This assay has as its target Pantothenate synthetase (Mycobacterium tuberculosis (strain ATCC 25618 / H37Rv)) (UniProt P9WIL5). As to the kind of experiment: Recombinant Mtb pantothenate synthetase (PanC) inhibitors, coupled enzyme, confirmatory (AID 375).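 Also: 0% = full reaction with vehicle and 100% = no enzyme background.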 Conditions: coupled enzyme assay; at 10 µM, active compounds read high.
What is called inhibition is how much of the control response was suppressed. `CCOC(=O)c1ccc(N2C(=O)CC(NC3CCN(C(=O)c4ccc(F)cc4)CC3)C2=O)cc1` (configuration not stated): the inhibition was 1%.

For the molecule `COCCn1nnnc1CN(Cc1cccnc1)Cc1cc2cc(OC)ccc2[nH]c1=O`, the inhibition was 6%.

Consider `N#CCc1nc(CSc2nc3ccccc3s2)cs1`, for which the inhibition was 7%.

On to `COc1ccc(NC(=O)CSc2nnc(-c3ccccc3C)n2C)cc1`, for which the inhibition was 0%.

`Cc1nnc(N(Cc2ccco2)C(=O)c2cccc(C#N)c2)s1`: the inhibition is 2%.

In the case of `CCSc1nnc(N2C(=O)CC(c3ccsc3)C3=C2CC(C)(C)CC3=O)s1` (configuration not stated), the inhibition was 0%.

Consider `CC(C)c1nc(NCC2CCCO2)c(C#N)c2c1COC(C)(C)C2` (configuration not stated), for which the inhibition is 3%.

For `CNC(=O)c1nnn(Cc2ccccc2)c1NC(C)=O`, the inhibition was 2%.

Turning to `Cn1c2ccc(F)cc2c2ncn(CCN3CCOCC3)c(=O)c21`, the inhibition was 6%.

As for `CC1CCCCC1NC(=O)COc1ccc(-n2cnnn2)cc1` (configuration not stated), the inhibition is 0%.

In the case of `COc1ccc(OC)c(N(CC(=O)N2CCN(c3cc(Cl)ccc3C)CC2)S(C)(=O)=O)c1`, the inhibition was 2%.

With `Cc1ccc(C)c(-c2nc3ccc(N)cc3[nH]2)c1`, the inhibition is 0%.

As to `O=C(Nc1ccc2c(c1)OCO2)c1cccc(Cl)c1`, the inhibition is 0%.

For `Cc1ccc(SCCNS(=O)(=O)c2ccc(F)cc2)cc1`, the inhibition is 1%.

For `CCN(CC)c1ccc(-c2nn3c(-c4cccnc4)nnc3s2)cc1`, the inhibition is 4%.

In the case of `COc1ccc(OCC(=O)Nc2cccc3ncccc23)cc1`, the inhibition is 2%.

`CC1N=C2c3ccccc3N=C(SCc3cc(=O)n4cc(Cl)ccc4n3)N2C1=O` (configuration not stated): the inhibition is 2%.
